Tb PYK inh – inhibitors of Trypanosoma brucei pyruvate kinase; actives 0.12% (n = 410,000); Potency, µM (series often up to 76.8 µM), for the others: top-dose activity, negative = inhibition, most hits filed as inhibitors; Q57TT1; TbPYK enzyme, Kinase-Glo Plus ATP luminescence, 45 min; note: potency is the fitted concentration of half-maximal effect; % is set by controls: 0 for no effect and ±100 for the full control effect; nearly all actives have a fitted effect of over 50% in size
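Quantitative HTS: titrated library compounds versus trypanosomal pyruvate kinase in TEA buffer (pH 7.2) containing KCl, MgCl2, BSA and Tween-20. Reactions were initiated with ADP, 130 uM final. Kinase-Glo Plus luminescence was read after 45 min at RT.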
LmPK inh – inhibitors of Leishmania mexicana pyruvate kinase; Q27686; purified LmPK, Kinase-Glo ATP luminescence, 1 h; Potency, µM (top dose mostly 57.5 µM), for the others: at the highest dose activity change, negative = inhibition, actives largely listed as inhibitors; actives 0.37% (n = 290,000); note: potency is the fitted concentration of half-maximal effect; % is set by controls: 0 for no effect and ±100 for the full control effect
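Kinase-Glo luminescence read after 1 h RT reaction of 0.1 nM LmPK with 0.5 mM PEP and 0.1 mM ADP. Activity scaled between uninhibited and enzyme-free controls.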
CHX counter – affects cycloheximide protein synthesis inhibition readout, counter-screen; actives 12% (n = 300,000); cell reporter, cycloheximide protein synthesis inhibition counterscreen; max response, %; in the data active = max response mostly above about 13%, no sharp cut-off; inactive = mostly below about 14%; note: read at 38.3 µM for the half of the compounds with a filed dose; 0% is about no effect
RE007 growth inh – less growth of the S. pombe RE007 Vpr strain; Potency, µM (titrated, usually from 92.2 µM), for the others: at the highest dose activity change, negative = less growth, usual class: inhibitors; S. pombe RE007 Vpr strain, BacTiter-Glo ATP luminescence, 24 h; actives 0.21% (n = 360,000); active = well fitted falling curve with a large enough effect; inconclusive = small, poorly fitted or top-dose-only effect; inactive = no such curve, though single readings can be large or run the other way; note: potency is the fitted concentration of half-maximal effect; % is set by controls: 0 for no effect and ±100 for the full control effect; nearly all actives have a fitted effect of over 50% in size
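Fission yeast RE007 carrying one integrated HIV-1 vpr copy, seeded at OD 0.01 in PMG+AL medium with 23 nL pinned compound. Grown 24 h at 30 degrees; viability read by BacTiter-Glo luminescence after 5 min.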
Shiga inhibitor – inhibitors of Shiga toxin in Vero cells. Vero cells, Shiga toxin protein synthesis inhibition reporter. inhibition, % at 38.7 µM. actives 9.2% (n = 290,000); in the data active = inhibition mostly above about 28%, no sharp cut-off; inactive = mostly below about 43%; note: 0% is about no effect
FBPA Giardia inh – blocks Giardia fructose-bisphosphate aldolase activity; A8B2U2; purified Giardia FBPA; Potency, µM (series often up to 59.6 µM), inactives show top-dose activity, negative = inhibition, most hits filed as inhibitors; actives 0.71% (n = 290,000); AID 2451; note: potency is the fitted concentration of half-maximal effect; % is set by controls: 0 for no effect and ±100 for the full control effect; nearly all actives have a fitted effect of over 55% in size
Target sequence (A8B2U2 whole entry, looked up): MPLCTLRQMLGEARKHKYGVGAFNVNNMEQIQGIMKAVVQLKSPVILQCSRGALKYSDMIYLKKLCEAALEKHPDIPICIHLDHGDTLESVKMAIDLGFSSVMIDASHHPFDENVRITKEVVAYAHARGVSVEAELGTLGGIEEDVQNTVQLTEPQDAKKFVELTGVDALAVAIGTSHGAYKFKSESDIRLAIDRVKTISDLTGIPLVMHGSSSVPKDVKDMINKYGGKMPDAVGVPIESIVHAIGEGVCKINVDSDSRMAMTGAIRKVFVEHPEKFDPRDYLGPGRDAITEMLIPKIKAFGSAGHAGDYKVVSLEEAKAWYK
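Giardia FBPA (40 nM reagent) was preincubated 10 min at RT with compound (up to 57.5 uM final), then substrate plus GAPDH/TPI/NAD/arsenate coupling system with diaphorase/resazurin was added; resorufin fluorescence (525/598 nm) was read after 20 min.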
An asterisk follows results filed as active; ? = inconclusive; / = no result shown; ! = a repeat was not active; [ ] = dose if it differs, or a comment. The full list was thinned out, with hits kept by preference. Unless noted, calls come from the whole dose curve; as a rule, active = well fitted curve in the direction sought with a large enough effect; inconclusive = small, poorly fitted or top-dose-only effect, or another doubt; inactive = no such curve, though single readings can be large; an effect the other way counts as inactive or inconclusive.

SMILES | Tb PYK inh | LmPK inh | CHX counter | RE007 growth inh | Shiga inhibitor | FBPA Giardia inh
CCCCCCN1CC(O)=C(c2ccccc2)C1=N | -9% | 9% | 6 | 4% | -7 | 5%
O=C(CCCc1ccccc1)NCc1ccccc1Cl | 3% | 2% | 18* | 35% | / | 4%
Cn1nnnc1SCC(=O)Nc1nc2c(s1)CCCC2 | -9% | -2% | 42* | -20% | 70* | -8%
Cc1cc(C)c2oc(-c3cc(NC(=O)Cc4ccccc4)ccc3Cl)nc2c1 | 3% | / | / | / | / | /
O=C(CSc1ncccn1)N1CCCc2ccccc21 | 0% | 1% | 11* | 0% | 28 | 3%
COc1cccc(C(=O)Nn2cnnc2)c1 | 3% | 3% | 11* | -11% | 34 | 3%
Cc1cc(NC(=O)c2cc(CC(C)C)on2)no1 | 5% | -3% | 43* | -13% | 81* | 6%
Cc1ccc([N+](=O)[O-])cc1NC(=S)NC(=O)C(C)(C)C | -6% | 5% | 14* | -9% | 34 | 17%
Cc1nn(-c2nc3ccccc3[nH]2)c(N)c1-c1ccc(Cl)cc1 | 4% | 3% | 46* | ? | 82* | -13%
Cc1ccc(CNC(=O)Cn2cc(C(=O)c3ccc(Cl)cc3)c(=O)c3ccc(C)nc32)cc1 | -11% | / | / | / | / | /
Cc1[nH]ncc1-c1nc2ccccc2[nH]1 | 2% | -4% | 1 | 8% | 20 | 7%
Nc1cc(-c2ccncc2)c[nH]c1=O | ? | 9% | 9 | -2% | -2 | 1.8µM*
Cc1ccc(C)c(-n2nnc(-c3nc(-c4ccc(Cl)cc4)no3)c2N)c1 | 3% | / | / | / | / | /
CCOc1cc(CNC(=O)c2ccc(C)c(NC(=O)c3nsc4ccccc34)c2)ccc1OC | -3% | / | / | / | / | /
CCN(CC)c1ccc(NC(=O)CN(C)S(=O)(=O)c2cccc3nsnc23)c(C)c1 | -16% | / | / | / | / | /
O=C(Nc1ccc2c(c1)CCC2)c1ccc(Cl)nc1 | -5% | -2% | 59* | -16% | 64* | -28%
N#C/C(=C/c1ccc(O)c(O)c1)c1nc2ccccc2[nH]1 | 4% | 1% | 26* | / | 77* | ?
COc1ccccc1OCC(=O)Nc1ccccc1C(=O)N1CCCCC1 | -3% | -8% | 5 | 10% | 21 | /
CCN1CCC(N(Cc2ccc(F)cc2)C(=O)Nc2cc(Cl)ccc2C(=O)OC)CC1 | 0% | / | / | / | / | /
Cn1cnnc1Sc1cc(N2CCN(S(=O)(=O)c3ccc(Cl)c(Cl)c3)CC2)ccc1[N+](=O)[O-] | -6% | 2% | -4 | -4% | 1 | 1%
CCOC(=O)c1cc2c(s1)-c1c(C)cccc1OC2 | 2% | 6% | 51* | -10% | 168* | -1%
CCCCOc1ccc(C(=O)Nc2nc3c(s2)CC(C)CC3)cc1 (centres undefined) | -6% | / | / | / | / | /
CO[C@@H]1COC(=O)C/C=C\[C@@H](C)COC(=O)[C@H](Cc2ccccc2)NC(=O)C/C=C\[C@H]1C | / | / | / | / | / | 0%[12.9 µM]
CCC(C)(C)NC(=O)Cc1ccc(C)cc1 | 5% | 1% | 21* | -10% | 83* | 18%
Nn1c(-c2cccc(Br)c2)n[nH]c1=S | ? | 4% | -2 | -5% | -13 | -6%
SMILES | Tb PYK inh | LmPK inh | CHX counter | RE007 growth inh | Shiga inhibitor | FBPA Giardia inh
O=C(COC(=O)/C=C/c1ccccc1[N+](=O)[O-])NC(=O)NC1CCCC1 | -2% | / | / | 2% | / | /
CC(=O)Oc1cccc(C)c1 | 0% | / | 75*! | / | 183*! | 6%
O=C(NC1CCCC1)c1cc2ccccc2o1 | -8% | -8% | 40* | -6% | 56* | /
O=C(CSc1nnnn1-c1ccccc1)N1N=CCC1c1ccccc1 (centres undefined) | 0% | 5% | 10 | 11% | 12 | 0%
CC(=O)NC(CC(=O)Nc1ccc2c(c1)OCCO2)c1ccccc1 (centres undefined) | -8% | 1% | 20* | -2% | 52 | 12%
O=C(Cn1cncn1)N/N=C/c1cc([N+](=O)[O-])ccc1O | 0% | -15% | -1 | 0% | 8 | -5%
COc1ccc2c(c1)O[C@H](c1ccc3c(c1)OCO3)[C@@H](O)C2=O | -2% | 0% | 38* | 13% | 58* | -5%
COc1ccccc1CNC(=O)C(C)n1c(=O)cc(C(F)(F)F)c2c(C)nn(C)c21 (centres undefined) | -2% | / | / | / | / | /
CCn1c(O)c(/C=C/C=C/C=Nc2ccccc2)sc1=S | -5% | -9% | -1 | -12% | 11 | -19%
Oc1csc(Cc2nc(-c3ccc(-c4ccccc4)cc3)cs2)n1 | 4% | 4% | 27* | 9% | 53* | 4%
Cc1ccc2occ(CN3CCN(c4ccccc4)CC3)c(=O)c2c1 | -5% | -3% | 3 | -24% | 8 | -14%
Cc1[nH]n(-c2ccc([N+](=O)[O-])cc2)c(=O)c1C=NCCN1CCN(C(=O)c2ccccc2)CC1 | -18% | 28µM* | -4 | ? | -13 | 4%
Oc1ccc(-c2cnc(-c3ccc(O)cc3)nc2)cc1 | -6% | -1% | 19 | 3% | 10 | -1%
CC(=O)c1ccc(NC(=S)NC(=O)Cc2ccc(Cl)cc2)cc1 | -4% | 0% | -2 | 7% | 14 | -3%
O=C(CSc1nnc(NC(=O)c2c(F)cccc2Cl)s1)Nc1ccccc1F | 3% | 4% | 8.3* | 3% | 19 | /
COc1ccc(NC(=O)O/N=C/c2ccncc2)cc1 | -1% | -1% | 15 | 2% | 43* | 12%
O=C1c2ccccc2C(=O)N1c1cccc(-c2nc3ccccc3o2)c1 | 5% | -2% | 1 | -12% | 3 | -4%
Cc1cc(C(=O)O/N=C(\N)c2ccc(C(C)(C)C)cc2)no1 | -1% | 1% | 33* | -7% | 42* | -1%
CCOc1cccc(/C=C/c2ccc3cccc(O)c3n2)c1O | -2% | 1% | 27* | ? | 139* | -11%
CC(C)c1ccc(Nc2nc(Cl)nc(NCCO)n2)cc1 | 0% | -7% | 12* | -5% | 21 | 0%
CCCN1CCC(=O)N([C@H](CSc2ccc(Br)cc2)c2ccccc2)CC1 | 0% | 0% | 35* | -15% | 19 | 20%
CC(=O)Nc1cccc(C(=O)/C=C/c2ccc(F)cc2)c1 | 0% | -1% | 29* | -12% | 41 | 0%
Cc1cccc(-c2nc(C#N)c(N3CCC(C)CC3)o2)c1 | -1% | 5% | 2 | -4% | -9 | -5%
